Assay results from PubChem BioAssay AID1626 (SRMLSC, 2009).
Among all 220,000 compounds or so, about 2,000 (0.91%) were called active. Not shown: some 2% with an inconclusive outcome. These entries were drawn from the full list. Results with a measured potency or affinity are listed apart. A number with no mark means an inactive call. Cut-off read from the data, not from the text of the source: inconclusive = inhibition above about 80% without an active follow-up result; inactive = below that; test concentration not stated here.

Assay: M. tuberculosis H37Rv growth inhibitors, H37Rv strain (AID 1626);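 note: bacteria incubated seven days before Alamar blue readout; 0% = bacteria only wells and 100% = bacteria with antibiotic wells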
Conditions: stronger effect = higher value, concentration not given here
COc1ccc(C2C(C(=O)O)c3ccccc3C(=O)N2Cc2ccco2)cc1 (stereo unspecified) showed an inhibition of -9.26%. Molecule O=C(CCOc1ccccc1)Nc1ccccc1 has an inhibition of 7.71%. CC(=O)c1ccc(NC(=O)Oc2ccccc2)cc1 showed an inhibition of -7.64%. Work on CCOC(=O)Nc1ccc(Oc2ccccc2)cc1 yielded an inhibition of 8.39%. For CCOC(=O)c1ccc(NC(=O)Nc2ccc(S(N)(=O)=O)cc2)cc1, the inhibition was -7.07%. COC(=O)c1ccc(NC(=O)CCOc2ccccc2)cc1 showed an inhibition of 23.7%. Molecule CC(=O)Nc1ccc(NC(=O)Oc2ccccc2)cc1 has an inhibition of -9.97%. COC(=O)c1ccc(NC(=O)NS(=O)(=O)c2ccc(C)cc2)cc1 gave an inhibition of 55.9%. Work on CCOC(=O)Nc1cccc(Nc2ccccc2)c1 yielded an inhibition of 3.05%. Molecule CC(C)c1ccccc1NC(=O)COc1ccc2c(=O)c(Oc3ccc4ccccc4c3)coc2c1 has an inhibition of 5.82%. Molecule COC(=O)c1cc(NS(=O)(=O)c2cccc(Cl)c2)ccc1N1CCOCC1 has an inhibition of 3.2%. With O=C(CN(CC1CCCO1)C(=O)CCC(=O)Nc1nccs1)NCc1ccccc1 (stereo unspecified) the inhibition was -3.47%. For COc1ccccc1N(C)S(=O)(=O)c1ccc(C(=O)OCC(=O)N2CCCCCC2)cc1, the inhibition was 9.09%. Molecule CC1=NN(C(C#N)c2cccc([N+](=O)[O-])c2)C(C)(C)C1 (stereo unspecified) has an inhibition of -1.89%. Cc1ccc(NC(=O)CCSCCc2ccccn2)cc1 gave an inhibition of 71.6%. CC(=O)Nc1ccc(NC(=O)CCSCCc2ccccn2)cc1 showed an inhibition of -0.22%. For Cc1ccc(OCCCC(=O)Nc2ccc(Br)cc2)cc1, the inhibition was -4.3%. With CCOC(=O)c1ccc(NC(=O)CN(C)S(=O)(=O)c2ccc(OC)cc2)cc1 the inhibition was -10.7%. Cc1ccc(OCCC(=O)Nc2ccc(F)c(F)c2)cc1 showed an inhibition of -1.46%. COc1ccc(NC(=O)CCOc2ccccc2)cc1 showed an inhibition of 70.1%. Work on O=C(CN1CC(=O)Nc2ccccc21)Nc1ccc(F)c(F)c1 yielded an inhibition of 0.62%. With COc1ccc(CCNC(=O)CSc2cccc3cccnc23)cc1OC the inhibition was 3.55%. With CCC(C)NC(=O)c1ccccc1SC (stereo unspecified) the inhibition was 9.14%. With CCN(Cc1cc(=O)[nH]c2ccccc12)C(=O)c1ccc(C)cc1 the inhibition was -2.96%. In the case of COc1ccc(C(=O)NC(=S)Nc2ccc(CN3CCCCC3)cc2)cc1Cl, the inhibition is reported as 7.56%. Molecule Cc1oc2ccc(OC(=O)N(C)C)cc2c1C(=O)OC(C)C has an inhibition of -7.47%. With COC(=O)c1c(C)oc2ccc(OC(=O)N3CCOCC3)cc12 the inhibition was -6.17%. With Cc1oc2ccc(OS(C)(=O)=O)cc2c1C(=O)OC(C)C the inhibition was -0.97%. CCOC(=O)c1c(C)oc2ccc(OS(C)(=O)=O)cc12 showed an inhibition of 0.04%. Molecule CCOC(=O)c1c(C)oc2ccc(OCC(N)=O)cc12 has an inhibition of 8.61%. With COC(=O)c1c(C)oc2ccc(NS(=O)(=O)c3cccs3)cc12 the inhibition was 2.07%. COC(=O)c1ccc(CSc2nc3c(cnn3-c3ccc(C)cc3)c(=O)[nH]2)o1 showed an inhibition of -0.23%. CC1(C)C(=O)Nc2ccccc2N1C(=O)COc1ncnc2ccccc12 gave an inhibition of 4.16%. O=C(C[n+]1ccc(/C=N/O)cc1)NCc1ccccc1 gave an inhibition of -12.5%. In the case of COc1cc(CCNc2ccc3nnc(-c4ccccc4)n3n2)cc(OC)c1OC, the inhibition is reported as 10.3%. With O/N=C1\CCCCc2ccccc21 the inhibition was -4.26%. For CC12CCC(C(=O)N3CCN(C(c4ccccc4)c4ccccc4)CC3)(OC1=O)C2(C)C (stereo unspecified), the inhibition was 1.93%. CC(Nc1nc(-c2ccc(F)cc2)cs1)c1nc2cc(Cl)c(N3CCCCC3)cc2n1CCCO (stereo unspecified) showed an inhibition of 78%. CC(Nc1nc(-c2ccc(F)cc2)cs1)c1nc2cc(Cl)c(N3CCCCC3)cc2n1CCOCCO (stereo unspecified) gave an inhibition of 19.6%. With COc1ccc(-c2csc(NC(C)c3nc4cc(Cl)c(Cl)cc4n3CCCO)n2)cc1 (stereo unspecified) the inhibition was 5.27%. Work on CC(Nc1nc(-c2ccc(Cl)cc2)cs1)c1nc2cc(Cl)c(N3CCCCC3)cc2n1CCOCCO (stereo unspecified) yielded an inhibition of 44.5%. Cc1ccc(NC(=O)c2cc(NC(=O)C3CC=CCC3C(=O)O)ccc2N2CCOCC2)cc1Cl (stereo unspecified) showed an inhibition of -6.7%. Work on CCn1c(CNC(=O)c2ccccc2)nc2ccccc21 yielded an inhibition of -6.06%. O=C(Nc1nc2ccccc2n1CCN1CCCC1)c1ccc(Cl)cc1 gave an inhibition of 58.7%. CN(C)CCn1c(NC(=O)c2ccc(Cl)cc2)nc2ccccc21 showed an inhibition of 65.2%. Molecule CCn1c(NC(C)=O)nc2ccccc21 has an inhibition of 2.94%. CC(C)NC(=O)c1cccc(Cn2cc(Cl)cn2)c1 showed an inhibition of -2.76%. For CCN(CC)CCn1c(NC(=O)c2ccc(Cl)cc2)nc2ccccc21, the inhibition was 57.6%. With CC(=O)Nc1nc2ccccc2n1CCN1CCOCC1 the inhibition was -6.15%. In the case of Cn1c(NC(=O)c2cccc(Cn3cc(Cl)cn3)c2)nc2ccccc21, the inhibition is reported as 84.7%. Molecule Cc1c(C(=O)N/N=C/c2ccc(N3CCOCC3)cc2)nc2ccccn12 has an inhibition of 3.49%. In the case of CC(c1ccccc1)c1nnc(NC(=O)c2ccc3c(c2)OCO3)s1 (stereo unspecified), the inhibition is reported as 6.54%. Work on O=C(OCCN1C(=O)c2ccccc2C1=O)C1CCN(S(=O)(=O)c2cccs2)CC1 yielded an inhibition of -5.04%. CCCCNC(=O)N1CCN(C/C=C/c2ccccc2)CC1 gave an inhibition of 5.68%. O=C(c1ccc(C(F)(F)F)cc1)N1CCCCC1 gave an inhibition of -0.08%. Work on Fc1cccc(NC(=S)NCc2cccnc2)c1 yielded an inhibition of 21.1%. O=c1c2cc(-c3ccccc3)sc2nc2n1N=C(c1ccccc1)CS2 showed an inhibition of 10.6%. For CCCCN(CCCC)Cc1cc2ccccc2c2c1COC2, the inhibition was 4.07%. With CCCn1c(Nc2nc3ccccc3n2C)nc2ccccc21 the inhibition was 2.56%. In the case of CCCn1c(NCCO)nc2ccccc21, the inhibition is reported as -2.95%. Work on CCCn1c(Nc2ccccc2C)nc2ccccc21 yielded an inhibition of -8.39%. Molecule CCCn1c(CNC(=O)c2ccccc2)nc2ccccc21 has an inhibition of -0.92%. In the case of CCn1c(C(C)NC(=O)c2cccs2)nc2ccccc21 (stereo unspecified), the inhibition is reported as 2.83%. With CCCn1c(C(C)NC(=O)c2ccccc2)nc2ccccc21 (stereo unspecified) the inhibition was 0.32%. Molecule CCn1c(CCCNC(=O)c2cccs2)nc2ccccc21 has an inhibition of -2.25%. Work on CCCn1c(NC(=S)Nc2ccccc2)nc2ccccc21 yielded an inhibition of 7.73%. Cc1onc(-c2ccccc2Cl)c1C(=O)N1C=CC(C(F)(F)Cl)=NCC1 gave an inhibition of 1.09%. With O=C(NCc1ccc(Cl)cc1)c1cc(-c2cccs2)on1 the inhibition was -1.76%. Molecule Cc1cccc(SCC(=O)Nc2ccccc2[N+](=O)[O-])c1 has an inhibition of 7.5%. In the case of COc1ccc(N=C2S/C(=C\c3ccc(OCC(=O)O)cc3)C(=O)N2CCc2c[nH]c3ccccc23)cc1, the inhibition is reported as -4.37%. In the case of Cc1ccc(C)c(CN2C(=O)COc3ccc(C(=O)c4ccccc4C(=O)O)cc32)c1, the inhibition is reported as 15.8%. In the case of CCN(CC)S(=O)(=O)c1cccc(NC(=O)COC(=O)CNC(=O)c2cccc(F)c2)c1, the inhibition is reported as -4.29%. Work on Cc1ccccc1NS(=O)(=O)c1cc(C(=O)NCc2ccco2)ccc1C yielded an inhibition of -1.94%. With COc1cc(NC(=O)CSc2nnc(C)s2)cc(OC)c1OC the inhibition was 0.33%. In the case of CCn1c(NC(=O)Nc2ccccc2OC)nc2ccccc21, the inhibition is reported as 81.5%. With CCn1cc(Cl)c(C(=O)Nc2nc3ccccc3n2CCN2CCCCC2)n1 the inhibition was 3.91%. Cc1ccc(-c2nc(C(F)(F)F)cc(=O)[nH]2)cc1 showed an inhibition of -0.92%. Work on CCOC(=O)c1c(NC(=O)c2nn(CC)cc2Br)c(C#N)cn1-c1ccccc1 yielded an inhibition of -6%. With CCOC(=O)N1CCC(N2CCCC(C(=O)c3cc(C)c(OC)c(C)c3)C2)CC1 (stereo unspecified) the inhibition was -0.88%. In the case of CCOC(=O)N1CCC(N2CCCC(C(=O)c3cccc(OC)c3)C2)CC1 (stereo unspecified), the inhibition is reported as 0.16%. With CCn1ccnc1CN1CCCC(C(=O)c2cc(C)c(OC)c(C)c2)C1 (stereo unspecified) the inhibition was 9.37%. With CC(C)Oc1cccc(C(=O)C2CCCN(Cc3ccon3)C2)c1 (stereo unspecified) the inhibition was 5.09%. Work on COc1ccc(O)c(CN2CCCC(C(=O)c3ccccc3SC)C2)c1 (stereo unspecified) yielded an inhibition of -3.14%. Work on COc1ccc(OC)c(CN2CCCC(C(=O)c3ccccc3SC)C2)c1 (stereo unspecified) yielded an inhibition of 5%. Work on Cc1ncc(CN2CCCC(C(=O)c3cccc(OC(C)C)c3)C2)s1 (stereo unspecified) yielded an inhibition of -0.24%. With CCn1ccnc1CN1CCCC(C(=O)c2ccc(OC)cc2OC)C1 (stereo unspecified) the inhibition was -1.43%. In the case of c1ccc(-c2cnc(SCCN3CCOCC3)n2CC2CCCO2)cc1 (stereo unspecified), the inhibition is reported as 4.09%. For CCN(CC)C(=O)C(=O)c1cccn1-c1c(Cl)cccc1C#N, the inhibition was -1.07%. NC(=O)c1cn(-c2ccccc2)nc1-c1cccnc1 showed an inhibition of -9.42%. For CC1CC(=O)N(CC(=O)NCc2ccco2)c2ccccc2S1 (stereo unspecified), the inhibition was -7.83%. In the case of O=C(CCc1nnc(CCc2c[nH]c3ccccc23)o1)NC1CCC1, the inhibition is reported as -2.04%. COc1ccc(NC(=O)c2ccccc2[N+](=O)[O-])cc1 gave an inhibition of -5.35%. For Cc1c(C(=O)NCCCn2ccnc2)oc2ccccc12, the inhibition was 3%. Work on CCc1ccc(/C=N/NC(=O)c2cc(C)on2)s1 yielded an inhibition of 4.86%. In the case of CC(C)CCNC(=O)CCSCCC(=O)NCCC(C)C, the inhibition is reported as -5.9%. COc1ccc(C(=O)C2CCCN(Cc3cnc(C)s3)C2)cc1OC (stereo unspecified) gave an inhibition of -7.69%. With COc1cccc(C(=O)C2CCCN(Cc3cccc(C)n3)C2)c1 (stereo unspecified) the inhibition was 6.54%. For COc1ccc(C(=O)C2CCCN(Cc3cnc(C)s3)C2)c(OC)c1 (stereo unspecified), the inhibition was 1.52%. Molecule COc1c(C)cc(C(=O)C2CCCN(Cc3ccccn3)C2)cc1C (stereo unspecified) has an inhibition of 52.1%. In the case of Cc1cccc(CN2CCCC(C(=O)c3ccc4c(c3)OCO4)C2)n1 (stereo unspecified), the inhibition is reported as 9.77%. For COc1ccc(C(=O)C2CCCN(Cc3cccc(C)n3)C2)c(OC)c1 (stereo unspecified), the inhibition was -9.04%.
